Measurements from PubChem BioAssay (NCI).
Compounds without any hit were thinned out: in the full panel of roughly 79,000, 15% have a hit. Unmarked numbers belong to inactive results. The source made the active and inactive calls. No stated cut-off is given here; in the data, active means growth inhibition above about 70%; inactive means the rest.

assay: NCI Yeast Anticancer Drug Screen. Data for the rad50 strain (AID 155);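 further: 0% = growth of vehicle-only cultures of the same strain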; settings: S. cerevisiae rad50 strain growth inhibition; at 5.0 µM (retest, dose inferred, filed as 0.5); stronger effect = higher value
Outline: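 Growth of the mutant yeast was measured after compound exposure and referenced to vehicle-treated cultures.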

Row | Compound | growth inhibition
1 | COc1cccc2c1C(=O)c1c(O)c3c(c(O)c1C2=O)C[C@@](O)(C(C)=O)C[C@@H]3OC1CC(O)C(O)C(C)O1 (stereo partly specified) | 45%
2 | COc1cccc2c1C(=O)c1c(O)c3c(c(O)c1C2=O)C[C@@](O)(C(C)=O)C[C@@H]3OC1CC(N(C)C)C(O)C(C)O1 (stereo partly specified) | 98% (active)
3 | C[N+]1(C)CCC(c2ccccc2)(c2ccccc2)C(=O)C1 | -12%
4 | CC[C@@]1(OC(=O)C(N)CCCCN)C(=O)OCc2c1cc1n(c2=O)Cc2cc3ccccc3nc2-1 (stereo partly specified) | 92% (active)
5 | CCN(CCO)CCNc1ccc(C)c2sc3ccccc3c(=O)c12 | 36%
6 | NC(=O)SCC(=O)NNc1ccccc1 | 16%
7 | CCN(CC)c1ccc(C(=C2C=CC(=[N+](CC)CC)C=C2)c2ccc(N(CC)CC)cc2)cc1 | 97% (active)
8 | Nc1ncnc2c(C3OC(CO)C(O)C3O)scc12 (stereo unspecified) | 12%
9 | Nc1ccc(Cn2ccc3c4c(N)nc(N)nc4ccc32)cc1 | 14%
10 | Cc1n(CC(C)C)c2c([n+]1C)C(=O)c1ccccc1C2=O | 34%
11 | c1ccc(Cc2cc3ccccc3c3ccccc23)cc1 | 4%
12 | Nc1nc(N)c2c(Cl)c(CNc3ccc(Cl)c(Cl)c3)ccc2n1 | 82% (active)
13 | C=C1CC2(CC(c3ccccc3OC)OC(c3ccccc3OC)C2)OC1=O (stereo unspecified) | 34%
14 | O=[N+]([O-])c1c(Cl)nc2ccccn12 | 2%
15 | C/C(=N\NC(=S)N1CCN(c2ccccn2)CC1)c1nccs1 | 23%
16 | Clc1nc(Cl)c(Cl)c(Cl)n1 | 29%
17 | COc1ccc(COc2ccc(C(=O)CCN3CCOCC3)cc2)cc1 | 47%
18 | O/N=C/c1cc(I)c(O)c(I)c1 | 99% (active)
19 | COC1OC2COC(c3ccccc3)OC2C(O)C1OS(=O)(=O)c1ccc(C)cc1 (stereo unspecified) | -3%

Row | Compound | growth inhibition
20 | C=C1CC2(CC(c3ccccc3C)OC(c3ccccc3C)C2)OC1=O (stereo unspecified) | 54%
21 | Cc1ccc2c(c1)C1(C)OC(C=CC1=O)O2 (stereo unspecified) | 88% (active)
22 | COc1cc(OC)c(OC)cc1/C=C\c1ccnc2ccccc12 | 19%
23 | Cc1n(Cc2ccccc2)c2c([n+]1C)C(=O)c1ccccc1C2=O | 44%
24 | O=[N+]([O-])c1cc2c(cc1S(=O)(=O)O)C1C(C3C2C2(Cl)C(Cl)=C(Cl)C3(Cl)C2(Cl)Cl)C2(Cl)C(Cl)=C(Cl)C1(Cl)C2(Cl)Cl (stereo unspecified) | -3%
25 | CCOC(=O)Nc1c(C)cc(C)c(Br)c1C | -3%
26 | COc1cc2c(c(OC)c1OC)-c1ccc(SC)c(=O)cc1C(NC(=O)c1ccccc1)CC2 (stereo unspecified) | -9%
27 | CCCCCCCCCCS(=O)CC(CO)NC(=O)/C=C/c1c(C)[nH]c(=O)[nH]c1=O (stereo unspecified) | 35%
28 | C/C(N=NC(=S)N1CCCCCC1)=C1\C=CC=CN1O | 17%
29 | Cc1cc(NCCCCCCCNc2cc(C)nc3cc([N+](=O)[O-])ccc23)c2ccc([N+](=O)[O-])cc2n1 | 1%
30 | CC1CC[P+](c2ccccc2)(c2ccccc2)c2c1ccc1ccccc21 (stereo unspecified) | 76% (active)
31 | O=C1C(Cl)=C(N2CCN(C3=C(Cl)C(=O)c4ccccc4C3=O)CC2)C(=O)c2ccccc21 | 26%
32 | CCN1CCC(O)(c2ccc(Oc3ccccc3)cc2)C(C(=O)c2ccc(Oc3ccccc3)cc2)C1 (stereo unspecified) | 25%
33 | Cc1ccc(NCCN(C)C)c2c(=O)c3cc(O)ccc3sc12 | 27%
34 | COc1ccc2nc(C)cc(NCCCCCCCCCNc3cc(C)nc4ccc(OC)cc34)c2c1 | -17%
35 | Cc1n(-c2ccccc2)c2c([n+]1Cc1ccc([N+](=O)[O-])cc1)C(=O)c1ccccc1C2=O | 1%
36 | CC1(O)Cc2c(O)c3c(c(O)c2CC1O)C(=O)C=CC3=O (stereo unspecified) | 9%
37 | c1ccc(C2=NC(c3ccccc3)=NS(S3=NC(c4ccccc4)=NC(c4ccccc4)=N3)=N2)cc1 (stereo unspecified) | 27%
38 | CC[C@](O)(CC(=O)O[C@H]1C(=O)O[C@@H]2C[C@H]3C(C)=CC(=O)[C@@H](O)[C@]3(C)[C@H]3[C@@]4(O)OC[C@]32[C@@H]1[C@@H](C)[C@H]4O)C(C)C | 44%

same assay, conditions: S. cerevisiae rad50 strain growth inhibition; at 50.0 µM (retest, dose inferred, filed as 5.0); stronger effect = higher value

Row | Compound | growth inhibition
39 | COc1cccc2c1C(=O)c1c(O)c3c(c(O)c1C2=O)C[C@@](O)(C(C)=O)C[C@@H]3OC1CC(O)C(O)C(C)O1 (stereo partly specified) | 95% (active)
40 | COc1cccc2c1C(=O)c1c(O)c3c(c(O)c1C2=O)C[C@@](O)(C(C)=O)C[C@@H]3OC1CC(N(C)C)C(O)C(C)O1 (stereo partly specified) | 98% (active)
41 | C[N+]1(C)CCC(c2ccccc2)(c2ccccc2)C(=O)C1 | -8%
42 | CC[C@@]1(OC(=O)C(N)CCCCN)C(=O)OCc2c1cc1n(c2=O)Cc2cc3ccccc3nc2-1 (stereo partly specified) | 95% (active)
43 | CCN(CCO)CCNc1ccc(C)c2sc3ccccc3c(=O)c12 | 98% (active)
44 | NC(=O)SCC(=O)NNc1ccccc1 | 54%
45 | CCN(CC)c1ccc(C(=C2C=CC(=[N+](CC)CC)C=C2)c2ccc(N(CC)CC)cc2)cc1 | 91% (active)
46 | Nc1ncnc2c(C3OC(CO)C(O)C3O)scc12 (stereo unspecified) | 36%
47 | Nc1ccc(Cn2ccc3c4c(N)nc(N)nc4ccc32)cc1 | 83% (active)
48 | Cc1n(CC(C)C)c2c([n+]1C)C(=O)c1ccccc1C2=O | 98% (active)
49 | c1ccc(Cc2cc3ccccc3c3ccccc23)cc1 | 14%
50 | Nc1nc(N)c2c(Cl)c(CNc3ccc(Cl)c(Cl)c3)ccc2n1 | 98% (active)
51 | C=C1CC2(CC(c3ccccc3OC)OC(c3ccccc3OC)C2)OC1=O (stereo unspecified) | 58%
52 | O=[N+]([O-])c1c(Cl)nc2ccccn12 | 26%
53 | C/C(=N\NC(=S)N1CCN(c2ccccn2)CC1)c1nccs1 | 98% (active)
54 | Clc1nc(Cl)c(Cl)c(Cl)n1 | 98% (active)
55 | COc1ccc(COc2ccc(C(=O)CCN3CCOCC3)cc2)cc1 | 62%
56 | O/N=C/c1cc(I)c(O)c(I)c1 | 98% (active)
57 | COC1OC2COC(c3ccccc3)OC2C(O)C1OS(=O)(=O)c1ccc(C)cc1 (stereo unspecified) | 1%

Row | Compound | growth inhibition
58 | C=C1CC2(CC(c3ccccc3C)OC(c3ccccc3C)C2)OC1=O (stereo unspecified) | 85% (active)
59 | Cc1ccc2c(c1)C1(C)OC(C=CC1=O)O2 (stereo unspecified) | 100% (active)
60 | COc1cc(OC)c(OC)cc1/C=C\c1ccnc2ccccc12 | 73% (active)
61 | Cc1n(Cc2ccccc2)c2c([n+]1C)C(=O)c1ccccc1C2=O | 97% (active)
62 | O=[N+]([O-])c1cc2c(cc1S(=O)(=O)O)C1C(C3C2C2(Cl)C(Cl)=C(Cl)C3(Cl)C2(Cl)Cl)C2(Cl)C(Cl)=C(Cl)C1(Cl)C2(Cl)Cl (stereo unspecified) | 10%
63 | CCOC(=O)Nc1c(C)cc(C)c(Br)c1C | -3%
64 | COc1cc2c(c(OC)c1OC)-c1ccc(SC)c(=O)cc1C(NC(=O)c1ccccc1)CC2 (stereo unspecified) | 65%
65 | CCCCCCCCCCS(=O)CC(CO)NC(=O)/C=C/c1c(C)[nH]c(=O)[nH]c1=O (stereo unspecified) | 93% (active)
66 | C/C(N=NC(=S)N1CCCCCC1)=C1\C=CC=CN1O | 38%
67 | Cc1cc(NCCCCCCCNc2cc(C)nc3cc([N+](=O)[O-])ccc23)c2ccc([N+](=O)[O-])cc2n1 | 87% (active)
68 | CC1CC[P+](c2ccccc2)(c2ccccc2)c2c1ccc1ccccc21 (stereo unspecified) | 98% (active)
69 | O=C1C(Cl)=C(N2CCN(C3=C(Cl)C(=O)c4ccccc4C3=O)CC2)C(=O)c2ccccc21 | 98% (active)
70 | CCN1CCC(O)(c2ccc(Oc3ccccc3)cc2)C(C(=O)c2ccc(Oc3ccccc3)cc2)C1 (stereo unspecified) | 19%
71 | Cc1ccc(NCCN(C)C)c2c(=O)c3cc(O)ccc3sc12 | 99% (active)
72 | COc1ccc2nc(C)cc(NCCCCCCCCCNc3cc(C)nc4ccc(OC)cc34)c2c1 | 94% (active)
73 | Cc1n(-c2ccccc2)c2c([n+]1Cc1ccc([N+](=O)[O-])cc1)C(=O)c1ccccc1C2=O | 97% (active)
74 | CC1(O)Cc2c(O)c3c(c(O)c2CC1O)C(=O)C=CC3=O (stereo unspecified) | 51%
75 | c1ccc(C2=NC(c3ccccc3)=NS(S3=NC(c4ccccc4)=NC(c4ccccc4)=N3)=N2)cc1 (stereo unspecified) | 94% (active)
76 | CC[C@](O)(CC(=O)O[C@H]1C(=O)O[C@@H]2C[C@H]3C(C)=CC(=O)[C@@H](O)[C@]3(C)[C@H]3[C@@]4(O)OC[C@]32[C@@H]1[C@@H](C)[C@H]4O)C(C)C | 97% (active)
